Laboratory results: ChEMBL document CHEMBL1157539, “Thousands of chemical starting points for antimalarial lead identification” (Nature, 2010)

What was measured:
Format in all cases: functional
[1] = test system: Plasmodium falciparum; test: GSK_TCMDC: Inhibition of Plasmodium falciparum 3D7 in whole red blood cells, using parasite LDH activity as an index of growth. Test compounds present at 2uM
[2] = test system: Plasmodium falciparum; test: GSK_TCMDC: Inhibition of Plasmodium falciparum Dd2 in whole red blood cells, using parasite LDH activity as an index of growth. Test compounds present at 2uM
[3] = test system: HepG2; test: GSK_TCMDC: Percent inhibition of human HepG2 cell line. Test compounds present at 10uM.

**Q.** Which Inhibition [1] does the source give for `Cc1cc(Nc2ccccc2)nc(Nc2ccccc2)n1` here?
**A.** 96%

**Q.** And the Inhibition [2]?
**A.** 74%

**Q.** And the Inhibition [3]?
**A.** 0%

**Q.** What does the source list for `CN1CCC(NCc2ccc(-c3ccc(C(F)(F)F)cc3)cc2)CC1`?
**A.** Inhibition [1]: 99%; Inhibition [2]: 71%; Inhibition [3]: 54%

**Q.** For `O=C(NCCCCCN1CCC(c2c[nH]c3ccccc23)CC1)c1ccc(-c2cccnc2)cc1`, which Inhibition [1] is on record?
**A.** 89%

**Q.** What about the Inhibition [2] of the same molecule?
**A.** 10%

**Q.** And the Inhibition [3]?
**A.** 29%

**Q.** Which results are given for `CC1CN(Cc2csc(Nc3ccccc3)n2)CC(C)O1` (stereo not drawn)?
**A.** Inhibition [1]: 91%; Inhibition [2]: 81%; Inhibition [3]: 4%

**Q.** For `O=C(NCC1CCN(Cc2cccc(C(F)(F)F)c2)C1)c1cc(-c2cccc(F)c2)cs1.O=C(O)C(F)(F)F` (stereo not drawn), which Inhibition [1] is on record?
**A.** 87%

**Q.** What about the Inhibition [2] of the same molecule?
**A.** 5%

**Q.** And the Inhibition [3]?
**A.** 19%

**Q.** How did the Inhibition [1] turn out when `O=C(Cc1cccnc1)Nc1cccc(-c2cccc(-c3nc4cc(C(F)(F)F)ccc4[nH]3)c2)c1` was run?
**A.** 99%

**Q.** And the Inhibition [2]?
**A.** 38%

**Q.** And the Inhibition [3]?
**A.** 42%

**Q.** With `CC(C)NCc1ccc(-c2cccc(-c3nc4cc(C(F)(F)F)ccc4[nH]3)c2)cc1.O=C(O)C(F)(F)F` as the molecule, how does the Inhibition [1] read?
**A.** 100%

**Q.** And the Inhibition [2]?
**A.** 100%

**Q.** What about the Inhibition [3] of the same molecule?
**A.** 21%

**Q.** Which Inhibition [1] does the source give for `Cc1cc(CNCCCCCCCNCc2ccc(Cl)cc2)ccc1O` here?
**A.** 97%

**Q.** And the Inhibition [2]?
**A.** 0%

**Q.** What about the Inhibition [3] of the same molecule?
**A.** 13%

**Q.** What does the source list for `Cc1cc(O)c(-c2cccc(Oc3ccc(Cl)cc3)c2)c(C)n1`?
**A.** Inhibition [1]: 96%; Inhibition [2]: 95%; Inhibition [3]: 0%

**Q.** Which results are given for `COC(=O)C(NC(=O)NC1CCN(c2ccnc(Nc3ccc(F)cc3)n2)C1)c1ccccc1` (stereo not drawn)?
**A.** Inhibition [1]: 87%; Inhibition [2]: 8%; Inhibition [3]: 11%

**Q.** Which results are given for `Cl.O=c1cc(NCCCNCc2ccc(C(F)(F)F)s2)[nH]c2ccccc12`?
**A.** Inhibition [1]: 99%; Inhibition [2]: 68%; Inhibition [3]: 0%

**Q.** How did the Inhibition [1] turn out when `O=C(NCCCCN1CCC(c2ccc3c(c2O)CCCC3)CC1)c1ccc(-c2ccc(Cl)cc2)cc1` was run?
**A.** 98%

**Q.** What about the Inhibition [2] of the same molecule?
**A.** 72%

**Q.** And the Inhibition [3]?
**A.** 97%

**Q.** Which results are given for `CC(=O)c1ccc(N2CCN(CCC3(c4ccc(Cl)c(Cl)c4)COCN(C(=O)c4ccccc4)C3)CC2)cc1` (stereo not drawn)?
**A.** Inhibition [1]: 88%; Inhibition [2]: 95%; Inhibition [3]: 12%

**Q.** How did the Inhibition [1] turn out when `CC(C)(C)c1ccc(/C=C/C(=O)NCCCCCN2CCC(c3c[nH]c4ccccc34)CC2)cc1` was run?
**A.** 91%

**Q.** And the Inhibition [2]?
**A.** 12%

**Q.** What about the Inhibition [3] of the same molecule?
**A.** 70%

**Q.** `Cl.NOCCCOc1ccccc1` was tested. Which Inhibition [1] did it give?
**A.** 100%

**Q.** What about the Inhibition [2] of the same molecule?
**A.** 0%

**Q.** And the Inhibition [3]?
**A.** 20%

**Q.** How did the Inhibition [1] turn out when `COc1c(C=NNc2nc(=Nc3ccccc3)[nH]c(=Nc3ccccc3)[nH]2)ccc(Br)c1O` was run?
**A.** 98%

**Q.** What about the Inhibition [2] of the same molecule?
**A.** 37%

**Q.** And the Inhibition [3]?
**A.** 63%

**Q.** Which Inhibition [1] does the source give for `CCCNCc1ccc(-c2ccc(CN(CC3CCCO3)C(=O)C3CC(=O)c4ccccc43)cc2)nc1.O=C(O)C(F)(F)F` (stereo not drawn) here?
**A.** 100%

**Q.** And the Inhibition [2]?
**A.** 65%

**Q.** What about the Inhibition [3] of the same molecule?
**A.** 0%

**Q.** Which Inhibition [1] does the source give for `CC(C)(C)C1CC(=O)CC2C(=O)N(c3ccc(Br)cc3)C(=O)C21` (stereo not drawn) here?
**A.** 94%

**Q.** And the Inhibition [2]?
**A.** 7%

**Q.** What about the Inhibition [3] of the same molecule?
**A.** 0%

**Q.** Which Inhibition [1] does the source give for `O=C(NC1CC1)c1cnc(N2CCCC(c3ccccc3)C2)c(Cl)c1.O=C(O)C(F)(F)F` (stereo not drawn) here?
**A.** 95%

**Q.** And the Inhibition [2]?
**A.** 94%

**Q.** What about the Inhibition [3] of the same molecule?
**A.** 6%

**Q.** What does the source list for `O=C(O)C(F)(F)F.OC1CCCN(Cc2ccc(-c3ccc(-c4nc5cc(F)ccc5[nH]4)cc3)cc2)C1` (stereo not drawn)?
**A.** Inhibition [1]: 100%; Inhibition [2]: 79%; Inhibition [3]: 55%

**Q.** How did the Inhibition [1] turn out when `Cc1cc(NCCc2ccccc2)nc(NC(=N)Nc2ccc(Cl)cc2)n1` was run?
**A.** 100%

**Q.** What about the Inhibition [2] of the same molecule?
**A.** 100%

**Q.** What about the Inhibition [3] of the same molecule?
**A.** 7%

**Q.** Which Inhibition [1] does the source give for `O=C(O)C(F)(F)F.c1cc(CN2CCN(c3ccncc3)CC2)cc(-c2ccc(-c3nc4ccccc4[nH]3)cc2)c1` here?
**A.** 100%

**Q.** And the Inhibition [2]?
**A.** 100%

**Q.** And the Inhibition [3]?
**A.** 60%

**Q.** What does the source list for `COc1ccc(NC(=O)NC2CCN(CCCCCNC(=O)/C=C/c3ccc(Cl)c(Cl)c3)C2)c(OC)c1` (stereo not drawn)?
**A.** Inhibition [1]: 96%; Inhibition [2]: 9%; Inhibition [3]: 24%

**Q.** How did the Inhibition [1] turn out when `Nc1cc(-c2cc3c(OCc4ccccc4)cccc3[nH]2)ccn1` was run?
**A.** 85%

**Q.** What about the Inhibition [2] of the same molecule?
**A.** 15%

**Q.** And the Inhibition [3]?
**A.** 23%

**Q.** What does the source list for `O=S(=O)(c1ccc(Oc2ccccc2)cc1)N(CCC(O)(C(F)(F)F)C(F)(F)F)Cc1cccc(O)c1`?
**A.** Inhibition [1]: 100%; Inhibition [2]: 99%; Inhibition [3]: 0%

**Q.** Which Inhibition [1] does the source give for `O=C(Nc1cccc(F)c1)NC1CCN(c2ccnc3cc(Cl)ccc23)C1.O=C(O)C(F)(F)F` (stereo not drawn) here?
**A.** 100%

**Q.** And the Inhibition [2]?
**A.** 64%

**Q.** What about the Inhibition [3] of the same molecule?
**A.** 13%

**Q.** Which Inhibition [1] does the source give for `COc1ccc(NC(=O)Nc2cc(C)nc3ccccc23)cc1Cl` here?
**A.** 100%

**Q.** And the Inhibition [2]?
**A.** 49%

**Q.** And the Inhibition [3]?
**A.** 4%

**Q.** `CC(=O)NC1=NC(C)(C)N(OCc2ccc(Cl)c(Cl)c2)C(NC(C)=O)=N1` was tested. Which Inhibition [1] did it give?
**A.** 94%

**Q.** What about the Inhibition [2] of the same molecule?
**A.** 97%

**Q.** And the Inhibition [3]?
**A.** 68%

**Q.** How did the Inhibition [1] turn out when `CNC(=O)C1Cc2c([nH]c3ccc(Br)cc23)C2(CCN(CCc3ccccc3)CC2)N1` (stereo not drawn) was run?
**A.** 100%

**Q.** And the Inhibition [2]?
**A.** 60%

**Q.** What about the Inhibition [3] of the same molecule?
**A.** 15%

**Q.** Which results are given for `O=C(Cn1c(CCc2cccc(F)c2F)cc(=O)c2cccnc21)N(CCn1ccnc1)Cc1ccc(-c2ccc(C(F)(F)F)cc2)cc1`?
**A.** Inhibition [1]: 99%; Inhibition [2]: 62%; Inhibition [3]: 39%

**Q.** What does the source list for `CC(=O)Nc1cccc(C(=O)Nc2cccc(-c3ccc(-c4nc5cc(F)ccc5[nH]4)cc3)c2)c1`?
**A.** Inhibition [1]: 95%; Inhibition [2]: 9%; Inhibition [3]: 60%

**Q.** How did the Inhibition [1] turn out when `Cc1cccc2nc(-c3ccc(-c4ccc(NC(=O)CN5CCN(C)CC5)cc4)cc3)[nH]c12` was run?
**A.** 100%

**Q.** What about the Inhibition [2] of the same molecule?
**A.** 83%

**Q.** And the Inhibition [3]?
**A.** 29%

**Q.** For `O=C(Cc1c[nH]cn1)Nc1ccc(-c2cccc(-c3nc4cc(F)ccc4[nH]3)c2)cc1`, which Inhibition [1] is on record?
**A.** 100%

**Q.** And the Inhibition [2]?
**A.** 70%

**Q.** And the Inhibition [3]?
**A.** 28%

**Q.** For `Cc1ccc(NC(=O)c2ccc(CN3CCCN(Cc4cccc(C#N)c4)CC3)cc2)cc1F.O=C(O)C(F)(F)F`, which Inhibition [1] is on record?
**A.** 98%

**Q.** And the Inhibition [2]?
**A.** 19%

**Q.** What about the Inhibition [3] of the same molecule?
**A.** 49%

**Q.** With `CCN(CC)CCN(Cc1ccc(-c2ccc(C#N)cc2)cc1)C(=O)Cn1c(CCc2cccc(F)c2F)nc(=O)c2ccccc21.O=C(O)C(O)C(O)C(=O)O` as the molecule, how does the Inhibition [1] read?
**A.** 100%

**Q.** And the Inhibition [2]?
**A.** 46%

**Q.** And the Inhibition [3]?
**A.** 31%

**Q.** With `Cl.c1ccc2c(c1)ncn2-c1ccnc(Nc2ccncc2)n1` as the molecule, how does the Inhibition [1] read?
**A.** 89%

**Q.** And the Inhibition [2]?
**A.** 80%

**Q.** And the Inhibition [3]?
**A.** 0%

**Q.** `C=C1C[C@@H](n2cnc3c(NC(=O)c4ccccc4)ncnc32)[C@@H](F)[C@@H]1OC(c1ccccc1)(c1ccccc1)c1ccccc1` was tested. Which Inhibition [1] did it give?
**A.** 98%

**Q.** What about the Inhibition [2] of the same molecule?
**A.** 97%

**Q.** And the Inhibition [3]?
**A.** 16%

**Q.** Which results are given for `Cc1cc(C(=O)NC2CCN(CC3(c4ccccc4)CCCCC3)CC2)on1`?
**A.** Inhibition [1]: 97%; Inhibition [2]: 95%; Inhibition [3]: 0%

**Q.** What does the source list for `COc1ccc(-c2ccc(NC(=O)c3ccc(Cl)cc3)cc2)cc1CN1CCN(C)CC1.O=C(O)C(F)(F)F`?
**A.** Inhibition [1]: 86%; Inhibition [2]: 23%; Inhibition [3]: 36%

**Q.** How did the Inhibition [1] turn out when `CC(C)Nc1nc(NC2CCCCC2)nc(N2CCCCCCC2)n1` was run?
**A.** 86%

**Q.** What about the Inhibition [2] of the same molecule?
**A.** 96%

**Q.** What about the Inhibition [3] of the same molecule?
**A.** 13%

**Q.** With `O=C(/C=C/c1ccc(C(F)(F)F)cc1)NCCCCCN1CCCN(C(=O)Nc2ccc(F)c(Cl)c2)CC1` as the molecule, how does the Inhibition [1] read?
**A.** 100%

**Q.** And the Inhibition [2]?
**A.** 33%

**Q.** And the Inhibition [3]?
**A.** 33%

**Q.** How did the Inhibition [1] turn out when `CN(C)c1ccc(C=C2SC(=N)N(c3nccs3)C2=O)cc1` was run?
**A.** 97%

**Q.** And the Inhibition [2]?
**A.** 50%

**Q.** What about the Inhibition [3] of the same molecule?
**A.** 38%

**Q.** `Cn1nc(-c2cccc(CNC3CCc4ccccc43)c2)c2cnc(NC3CCCC3)nc21` (stereo not drawn) was tested. Which Inhibition [1] did it give?
**A.** 100%

**Q.** And the Inhibition [2]?
**A.** 23%

**Q.** And the Inhibition [3]?
**A.** 14%

**Q.** What does the source list for `CCc1cc([C@H]2O[C@@H](n3cnc4c(NCC(c5ccccc5)c5ccccc5)nc(NCCNc5ccccn5)nc43)[C@H](O)[C@@H]2O)on1.O=CO`?
**A.** Inhibition [1]: 94%; Inhibition [2]: 32%; Inhibition [3]: 14%

**Q.** `O=C(Cc1cccc(O)c1)NCC(Cc1ccc(O)cc1)c1ccccc1` (stereo not drawn) was tested. Which Inhibition [1] did it give?
**A.** 91%

**Q.** And the Inhibition [2]?
**A.** 97%

**Q.** What about the Inhibition [3] of the same molecule?
**A.** 0%

**Q.** Which results are given for `CS(=O)(=O)Cc1ccc(Nc2ncc(Cl)c(Nc3cccnc3C(N)=O)n2)cc1.Cl`?
**A.** Inhibition [1]: 97%; Inhibition [2]: 97%; Inhibition [3]: 54%
